Experimental data as given in PubChem BioAssay (NCI).
This is part of a sample that, as a whole, favours compounds with a hit. Of some 83,000 tested, about 20% had one in any assay.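 Percent growth is the endpoint: 0 to 100 indicates growth inhibition (40 means 60% inhibition), 0 means no net growth, and negative values indicate cell death.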 Active and inactive are the calls of the source. How the source made its calls: active means growth percent below 10; inactive means the rest.

Test system: OVCAR-8 ovarian
Test: NCI-60 one-dose screen, 48 h (100 = growth as untreated, 0 = no growth, -100 = all killed)
Conditions: 10 µM unless noted

Row | Structure (SMILES) | growth
1 | CC(C)(CNC1CCCCC1)OC(=O)c1ccccc1 | 101% (inactive)
2 | COC(=O)c1ccc2[nH]c(O)c(C(=Nc3ccc(N(C)C(=O)CN4CCN(C)CC4)cc3)c3ccc4c(c3)OCO4)c2c1 | 20.3% (inactive)
3 | O=C(/C=C\c1ccc(NCc2ccc(C(=O)O)cc2)cc1)CCl | 66.9% (inactive)
4 | CCCCCCC(C)N(CC(C)(C)O)C(=O)c1ccc([N+](=O)[O-])cc1 (stereo not drawn) | 101% (inactive)
5 | C=CN(C)S(C)(=O)=O | 34.8% (inactive)
6 | CCCCCCC(C(=O)OCC)(C(=O)OCC)C1CCCCCC1 | 107% (inactive)
7 | CCOC(=O)NC1=NCC(C)(C)S1 | 104% (inactive)
8 | Cc1ccc2c(c1)C(=O)CCS2 | 100% (inactive)
9 | S=C(N/N=C/c1cc(Cl)cc(Cl)c1)NC12CC3CC(CC(C3)C1)C2 | 56.8% (inactive)
10 | COC(=O)C(N)CC(C)C (stereo not drawn) | 101% (inactive)
11 | O=C(Nc1ccc(Cl)c(Cl)c1)O/N=C\c1c(Cl)ccc([N+](=O)[O-])c1Cl | 8% (active)
12 | O=C(/C=C/c1ccc(Cl)cc1)c1ccc(Cl)cc1 | 106% (inactive)
13 | O=C(Nc1cccc(Cn2c(=O)[nH]c3ccc(Oc4ncccn4)cc3c2=O)c1)c1cccc(F)c1 | 78.7% (inactive)
14 | CC(=O)c1ccc2c(c1)c1ccccc1n2C | 95.4% (inactive)
15 | CCC(C)CC(N)O (stereo not drawn) | 107% (inactive)
16 | COc1cc2ncnc(-n3ncc4cc(NC(=O)Nc5ccccc5)ccc43)c2cc1OC | 50.1% (inactive)
17 | O=C(O)CS(=O)c1ccc(Cl)cc1 (stereo not drawn) | 99% (inactive)
18 | O=C1C(=O)c2ccccc2C(O)=C1CCCc1ccc(Oc2ccccc2)cc1 | 72.7% (inactive)
19 | O=C1C(Br)=CC2C1C1C3CCC3C2(Br)C12OCCO2 (stereo not drawn) | 28.5% (inactive)
20 | CC1(C)NC(=S)NC1=O | 106% (inactive)

Row | Structure (SMILES) | growth
21 | CCCCCCCCCCC1OC(C)CC(C)O1 (stereo not drawn) | 99.5% (inactive)
22 | O=C1C=C(OCC=C(C(F)(F)F)C(F)(F)F)c2ccccc2C1=O | -22.8% (active)
23 | CCOC1=C(Cl)C(=O)C(OCC)=C(Cl)C1=O | 104% (inactive)
24 | O=C(NCCO)C(F)(F)F | 103% (inactive)
25 | Oc1ccc(Br)cc1/C=N/NC(=S)NC12CC3CC(CC(C3)C1)C2 | -31.3% (active)
26 | COc1cc(N2C(=O)C=CC2=O)ccc1N1C(=O)C=CC1=O | 110% (inactive)
27 | c1cc[c]([Bi]([c]2ccccc2)[c]2ccccc2)cc1 | 101% (inactive)
28 | O=C(CN1C(=O)NC(c2ccccc2)(c2ccccc2)C1=O)c1ccc(N2CCCC2)cc1 | 83.4% (inactive)
29 | CC(O)CN(CCO)CCN(CCO)CC(C)O (stereo not drawn) | 106% (inactive)
30 | CNc1ccc(Nc2ccc(S(=O)(=O)O)cc2)c2c1C(=O)c1ccccc1C2=O | 101% (inactive)
31 | Cc1ccc(S(=O)(=O)NC(CCC(=O)Nc2ccccc2)C(=O)Nc2ccccc2)cc1 (stereo not drawn) | -10.9% (active)
32 | COC1(OC)N=C(N)C2(C#N)C3(C(=O)Nc4ccccc43)C12C#N (stereo not drawn) | 94.2% (inactive)
33 | Cn1c2ccccc2c2ccccc21 | 98.3% (inactive)
34 | Oc1ccc([S+](c2ccc(O)cc2)c2ccc(O)cc2)cc1 | 94.3% (inactive)
35 | Nc1cc(N)c2nc(-c3ccccc3)c(NCCc3ccc(Cl)c(Cl)c3)nc2c1 | -90.6% (active)
36 | COC(=O)Nc1nc2ccc(C(=O)c3ccccc3N(C)C3COC3)cc2[nH]1 | 34.7% (inactive)
37 | CCOP1(=O)CC(C)=C(Cl)C(P(=O)(O)O)C1 (stereo not drawn) | 91.8% (inactive)
38 | CCCCCCCCC1OC1CCCCCCCC(=O)O (stereo not drawn) | 101% (inactive)
39 | CC(O)CN(CC(C)O)N(CC(C)O)CC(C)O (stereo not drawn) | 97.9% (inactive)

Test system: OVCAR-5 ovarian
Test: as above
Conditions: 10 µM unless noted

Row | Structure (SMILES) | growth
40 | CC(C)(CNC1CCCCC1)OC(=O)c1ccccc1 | 114% (inactive)
41 | COC(=O)c1ccc2[nH]c(O)c(C(=Nc3ccc(N(C)C(=O)CN4CCN(C)CC4)cc3)c3ccc4c(c3)OCO4)c2c1 | 35.8% (inactive)
42 | O=C(/C=C\c1ccc(NCc2ccc(C(=O)O)cc2)cc1)CCl | 114% (inactive)
43 | CCCCCCC(C)N(CC(C)(C)O)C(=O)c1ccc([N+](=O)[O-])cc1 (stereo not drawn) | 106% (inactive)
44 | C=CN(C)S(C)(=O)=O | 90.9% (inactive)
45 | CCCCCCC(C(=O)OCC)(C(=O)OCC)C1CCCCCC1 | 102% (inactive)
46 | CCOC(=O)NC1=NCC(C)(C)S1 | 98.9% (inactive)
47 | Cc1ccc2c(c1)C(=O)CCS2 | 97.5% (inactive)
48 | S=C(N/N=C/c1cc(Cl)cc(Cl)c1)NC12CC3CC(CC(C3)C1)C2 | 85.7% (inactive)
49 | COC(=O)C(N)CC(C)C (stereo not drawn) | 108% (inactive)
50 | O=C(Nc1ccc(Cl)c(Cl)c1)O/N=C\c1c(Cl)ccc([N+](=O)[O-])c1Cl | 12.1% (inactive)
51 | O=C(/C=C/c1ccc(Cl)cc1)c1ccc(Cl)cc1 | 104% (inactive)
52 | O=C(Nc1cccc(Cn2c(=O)[nH]c3ccc(Oc4ncccn4)cc3c2=O)c1)c1cccc(F)c1 | 96.1% (inactive)
53 | CC(=O)c1ccc2c(c1)c1ccccc1n2C | 108% (inactive)
54 | CCC(C)CC(N)O (stereo not drawn) | 99.9% (inactive)
55 | COc1cc2ncnc(-n3ncc4cc(NC(=O)Nc5ccccc5)ccc43)c2cc1OC | 24.7% (inactive)
56 | O=C(O)CS(=O)c1ccc(Cl)cc1 (stereo not drawn) | 95.5% (inactive)
57 | O=C1C(=O)c2ccccc2C(O)=C1CCCc1ccc(Oc2ccccc2)cc1 | 110% (inactive)
58 | O=C1C(Br)=CC2C1C1C3CCC3C2(Br)C12OCCO2 (stereo not drawn) | 33.5% (inactive)
59 | CC1(C)NC(=S)NC1=O | 108% (inactive)

Row | Structure (SMILES) | growth
60 | CCCCCCCCCCC1OC(C)CC(C)O1 (stereo not drawn) | 99.2% (inactive)
61 | O=C1C=C(OCC=C(C(F)(F)F)C(F)(F)F)c2ccccc2C1=O | 96.3% (inactive)
62 | CCOC1=C(Cl)C(=O)C(OCC)=C(Cl)C1=O | 110% (inactive)
63 | O=C(NCCO)C(F)(F)F | 96.6% (inactive)
64 | Oc1ccc(Br)cc1/C=N/NC(=S)NC12CC3CC(CC(C3)C1)C2 | 46.9% (inactive)
65 | COc1cc(N2C(=O)C=CC2=O)ccc1N1C(=O)C=CC1=O | 103% (inactive)
66 | c1cc[c]([Bi]([c]2ccccc2)[c]2ccccc2)cc1 | 99.3% (inactive)
67 | O=C(CN1C(=O)NC(c2ccccc2)(c2ccccc2)C1=O)c1ccc(N2CCCC2)cc1 | 101% (inactive)
68 | CC(O)CN(CCO)CCN(CCO)CC(C)O (stereo not drawn) | 99.7% (inactive)
69 | CNc1ccc(Nc2ccc(S(=O)(=O)O)cc2)c2c1C(=O)c1ccccc1C2=O | 98.7% (inactive)
70 | Cc1ccc(S(=O)(=O)NC(CCC(=O)Nc2ccccc2)C(=O)Nc2ccccc2)cc1 (stereo not drawn) | -8.85% (active)
71 | COC1(OC)N=C(N)C2(C#N)C3(C(=O)Nc4ccccc43)C12C#N (stereo not drawn) | 65.1% (inactive)
72 | Cn1c2ccccc2c2ccccc21 | 107% (inactive)
73 | Oc1ccc([S+](c2ccc(O)cc2)c2ccc(O)cc2)cc1 | 101% (inactive)
74 | Nc1cc(N)c2nc(-c3ccccc3)c(NCCc3ccc(Cl)c(Cl)c3)nc2c1 | -76.9% (active)
75 | COC(=O)Nc1nc2ccc(C(=O)c3ccccc3N(C)C3COC3)cc2[nH]1 | 57% (inactive)
76 | CCOP1(=O)CC(C)=C(Cl)C(P(=O)(O)O)C1 (stereo not drawn) | 94.8% (inactive)
77 | CCCCCCCCC1OC1CCCCCCCC(=O)O (stereo not drawn) | 108% (inactive)
78 | CC(O)CN(CC(C)O)N(CC(C)O)CC(C)O (stereo not drawn) | 101% (inactive)
